Active and inactive are the calls of the source.
What was measured:
Albumin (Bos taurus) = Albumin (Bos taurus) (UniProt P02769); assay: compounds binding labelled BSA control protein – biochemical, small-molecule microarray, Alexa647 label, 635/667 nm fluorescence, artefact control for SMM control protein annotation, profiling panel (AID 1118); conditions: BSA-A647 binding, fluorescence 635 nm, higher = more signal;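 further: score merges 667 nm emission intensity and signal-to-noise per printed compound spot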
Sequence of Albumin (Bos taurus) (P02769 whole entry, looked up): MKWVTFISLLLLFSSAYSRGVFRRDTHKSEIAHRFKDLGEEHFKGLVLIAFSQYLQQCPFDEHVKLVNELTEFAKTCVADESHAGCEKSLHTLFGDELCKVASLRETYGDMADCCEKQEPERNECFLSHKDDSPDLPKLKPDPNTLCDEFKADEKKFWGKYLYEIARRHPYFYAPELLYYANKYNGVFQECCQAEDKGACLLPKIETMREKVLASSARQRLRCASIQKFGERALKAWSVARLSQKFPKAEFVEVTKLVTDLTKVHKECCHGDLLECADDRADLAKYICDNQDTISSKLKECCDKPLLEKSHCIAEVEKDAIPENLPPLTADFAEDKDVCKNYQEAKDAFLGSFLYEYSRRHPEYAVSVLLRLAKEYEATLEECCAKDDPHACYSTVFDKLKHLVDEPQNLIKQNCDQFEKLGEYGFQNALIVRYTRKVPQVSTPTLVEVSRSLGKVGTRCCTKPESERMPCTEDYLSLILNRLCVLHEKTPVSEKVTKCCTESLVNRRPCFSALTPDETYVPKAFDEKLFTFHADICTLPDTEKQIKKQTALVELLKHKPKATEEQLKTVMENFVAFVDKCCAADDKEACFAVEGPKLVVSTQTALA

[1] = probe aXIP binding to arrayed compounds – biochemical, NeuroSMM set, 635/667 nm fluorescence, primary screen (AID 1119); conditions: small-molecule microarray, higher = more signal, called active from +8 up or from −8 down;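 further: probe is the protein aXip251-270 applied at 1 µg/mL to compound-printed slides; binding of probe to printed compounds measured as 667 nm fluorescence plus signal to noise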
[2] = probe aNOTCH3 binding on compound microarray – biochemical, small-molecule microarray, 635/667 nm fluorescence, primary screen (AID 1120); conditions: higher = more signal;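 further: probe is a biotin-tagged antibody raised against NOTCH3 rather than NOTCH3 protein; score merges spot fluorescence near 667 nm with spot signal to noise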
[3] = probe aNOTCH2 binding on compound microarray – biochemical, small-molecule microarray, 635/667 nm fluorescence, primary screen (AID 1121); conditions: higher = more signal;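 further: score merges feature fluorescence read at 667 nm with its signal to noise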
[4] = molecular target: Carbonic anhydrase 2 (Homo sapiens) (UniProt P00918); assay: compounds binding carbonic anhydrase 2 – biochemical, small-molecule microarray, Alexa647-labelled CAII, profiling panel (AID 1122); conditions: CAII-A647 binding fluorescence, higher = more signal
[5] = COS7 lysate on small-molecule microarray, probe aHis, 635 nm (AID 1123); conditions: COS7 cell lysate, fluorescence, higher = more signal;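 further: z-score combines 667nm fluorescence intensity with signal-to-noise per printed compound spot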
[6] = probe aLAP1 signal on lysate-treated microarray – cell lysate, small-molecule microarray, COS7 lysate, primary screen (AID 1124); conditions: probe aLAP1, fluorescence, higher = more signal;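 further: lysate comes from COS7 cells expressing LAP1 and is applied at 0.3 µg/mL; score merges spot fluorescence near 667 nm with signal-to-noise over triplicate slides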
Sam68 (KHDRBS1) = assay: compounds binding KHDRBS1 protein – biochemical, small-molecule microarray, 635 nm fluorescence, primary screen (AID 1125); conditions: higher = more signal;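 further: score merges 667 nm channel intensity with signal to noise over triplicate slides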
[7] = test system: Chordin-like protein 2 (CHRDL2); assay: compounds binding chordin-like 2 – biochemical, small-molecule microarray, 635 nm fluorescence, primary screen (AID 1126); conditions: fluorescence 635 nm, higher = more signal;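 further: printed compound slides probed with Chrdl2 protein at 4 µg/mL for 1 h at 4 C; score merges 667 nm emission intensity with signal to noise over three replicate slides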
[8] = molecular target: Concanavalin-A (Canavalia ensiformis) (UniProt P02866); assay: compounds binding concanavalin A lectin – biochemical, small-molecule microarray, Alexa647 label, 635 nm, artefact control for SMM control protein annotation, primary screen (AID 1127); conditions: ConA-A647 binding fluorescence, higher = more signal;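 further: z combines 667 nm emission intensity with signal-to-noise across three replicate slides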
Sequence of Concanavalin-A (Canavalia ensiformis) (P02866 whole entry, looked up): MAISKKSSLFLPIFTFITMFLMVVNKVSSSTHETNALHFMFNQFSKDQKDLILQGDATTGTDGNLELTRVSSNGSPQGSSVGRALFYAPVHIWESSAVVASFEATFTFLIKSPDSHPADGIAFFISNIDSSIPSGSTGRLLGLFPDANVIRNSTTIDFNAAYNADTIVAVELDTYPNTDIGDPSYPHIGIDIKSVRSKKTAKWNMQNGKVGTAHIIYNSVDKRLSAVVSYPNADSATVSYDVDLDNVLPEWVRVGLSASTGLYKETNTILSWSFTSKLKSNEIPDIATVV

[9] = compounds binding Alexa647 anti-His antibody – biochemical, small-molecule microarray, 635 nm fluorescence, artefact control for SMM control protein annotation, primary screen (AID 1128); conditions: higher = more signal;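 further: score merges feature fluorescence with signal-to-noise for each printed compound spot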
[10] = test system: Human papillomavirus type 1a E7 protein (residues 1-88); assay: HPV1a E7 small-molecule binders, primary screen, biochemical, small-molecule microarray, residues 1-88, 635 nm (AID 1129); conditions: small-molecule microarray binding, fluorescence 635 nm; higher = more signal
[11] = molecular target: Focal adhesion kinase 1 (Homo sapiens) (UniProt Q05397); assay: PTK2 protein binding on printed compound slides – biochemical, small-molecule microarray, 635/667 nm fluorescence, BSA, DTT, primary screen (AID 1130); conditions: 635 nm fluorescence, higher = more signal;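 further: composite of spot emission at 667 nm and signal to noise over triplicate slides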
Sequence of Focal adhesion kinase 1 (Homo sapiens) (Q05397 whole entry, looked up): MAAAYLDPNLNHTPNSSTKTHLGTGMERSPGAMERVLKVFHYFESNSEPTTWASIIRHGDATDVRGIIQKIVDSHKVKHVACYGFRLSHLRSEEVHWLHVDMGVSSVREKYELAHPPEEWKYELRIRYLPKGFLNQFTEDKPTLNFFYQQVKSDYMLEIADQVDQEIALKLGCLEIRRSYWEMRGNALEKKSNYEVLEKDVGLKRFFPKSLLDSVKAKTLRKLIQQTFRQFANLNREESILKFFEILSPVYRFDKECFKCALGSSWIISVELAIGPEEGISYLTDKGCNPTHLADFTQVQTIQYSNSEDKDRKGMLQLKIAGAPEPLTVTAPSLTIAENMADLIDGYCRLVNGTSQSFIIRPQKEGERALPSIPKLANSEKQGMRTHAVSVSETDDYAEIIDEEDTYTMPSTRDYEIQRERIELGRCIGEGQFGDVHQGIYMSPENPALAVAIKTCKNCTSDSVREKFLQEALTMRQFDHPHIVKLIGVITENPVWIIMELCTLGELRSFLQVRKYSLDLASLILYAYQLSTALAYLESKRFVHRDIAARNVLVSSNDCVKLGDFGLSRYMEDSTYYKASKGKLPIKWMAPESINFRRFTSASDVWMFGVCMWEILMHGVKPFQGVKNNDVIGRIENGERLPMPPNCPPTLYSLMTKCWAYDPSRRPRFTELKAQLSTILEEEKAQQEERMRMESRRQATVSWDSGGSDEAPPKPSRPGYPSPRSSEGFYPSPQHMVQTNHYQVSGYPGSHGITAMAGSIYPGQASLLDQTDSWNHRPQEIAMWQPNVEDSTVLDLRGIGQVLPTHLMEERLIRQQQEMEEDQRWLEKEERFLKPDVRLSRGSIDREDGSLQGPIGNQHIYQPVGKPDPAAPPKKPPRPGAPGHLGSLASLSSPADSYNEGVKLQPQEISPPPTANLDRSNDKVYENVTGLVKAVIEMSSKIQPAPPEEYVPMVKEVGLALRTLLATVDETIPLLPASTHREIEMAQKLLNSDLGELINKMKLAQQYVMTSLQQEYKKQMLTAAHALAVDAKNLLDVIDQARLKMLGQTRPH

[12] = test system: Fibrinogen (Alexa647-labelled); assay: Alexa647-fibrinogen binding to printed small molecules – biochemical, small-molecule microarray, 635/667 nm fluorescence, artefact control for SMM control-protein annotation, profiling panel (AID 1131); conditions: fibrinogen-A647 binding fluorescence, higher = more signal;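 further: z-score merges 667 nm fluorescence with per-spot signal-to-noise over triplicate slides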
[13] = molecular target: Follistatin (Homo sapiens) (UniProt P19883); assay: FST protein binding to printed compounds – biochemical, small-molecule microarray, 635/667 nm fluorescence, primary screen (AID 1132); conditions: 635 nm fluorescence, higher = more signal
Sequence of Follistatin (Homo sapiens) (P19883 whole entry, looked up): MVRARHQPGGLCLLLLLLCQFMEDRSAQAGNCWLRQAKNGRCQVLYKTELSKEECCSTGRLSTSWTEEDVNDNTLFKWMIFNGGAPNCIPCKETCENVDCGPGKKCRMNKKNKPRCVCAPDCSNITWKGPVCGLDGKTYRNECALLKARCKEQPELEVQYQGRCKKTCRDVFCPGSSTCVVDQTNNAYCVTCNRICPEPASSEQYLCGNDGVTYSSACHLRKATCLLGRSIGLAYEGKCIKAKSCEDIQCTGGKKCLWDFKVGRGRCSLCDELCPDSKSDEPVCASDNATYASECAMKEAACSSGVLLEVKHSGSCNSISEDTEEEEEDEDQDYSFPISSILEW

[14] = molecular target: Fibroblast growth factor 2 (Homo sapiens) (UniProt P09038); assay: basic fibroblast growth factor binding to printed compounds – biochemical, small-molecule microarray, 635/667 nm fluorescence, primary screen (AID 1133); conditions: FGF2, fluorescence 635/667, higher = more signal
Sequence of Fibroblast growth factor 2 (Homo sapiens) (P09038 whole entry, looked up): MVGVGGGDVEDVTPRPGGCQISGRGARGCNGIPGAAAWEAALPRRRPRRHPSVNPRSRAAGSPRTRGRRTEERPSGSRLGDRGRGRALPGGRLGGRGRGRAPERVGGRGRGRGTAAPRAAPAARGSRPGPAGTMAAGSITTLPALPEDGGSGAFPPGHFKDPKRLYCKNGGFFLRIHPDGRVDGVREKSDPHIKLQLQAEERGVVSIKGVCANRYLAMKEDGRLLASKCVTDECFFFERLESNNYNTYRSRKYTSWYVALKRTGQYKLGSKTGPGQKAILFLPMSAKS

[15] = JC-1 mitochondrial potential readout, lung cancer cells – cell-based, A549, JC-1 fluorescence, basal, 24 h, 100 nL, profiling panel (AID 1138); conditions: higher = more signal;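 further: A549 lung adenocarcinoma cells under basal conditions with no added stimulus; test concentration not given here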
Lefty1 = Lefty1 protein binding to printed compounds – biochemical, small-molecule microarray, 635/667 nm fluorescence, primary screen (AID 1139); conditions: fluorescence 635/667, higher = more signal
[16] = test system: wheat germ agglutinin (Triticum aestivum), Alexa647-labelled; assay: Alexa647-WGA lectin binding to printed small molecules – biochemical, small-molecule microarray, 635/667 nm fluorescence, artefact control for SMM control-protein annotation, profiling panel (AID 1140); conditions: WGA-A647 binding, 635 nm fluorescence, higher = more signal;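 further: score merges 667 nm feature emission with signal to noise over triplicate slides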
[17] = molecular target: Luciferin 4-monooxygenase (Photinus pyralis) (UniProt P08659); assay: inhibition of purified Photinus pyralis luciferase – biochemical, luminescence, purified enzyme, 2006 set, primary screen (AID 1141); conditions: purified firefly luciferase, SteadyGlo luminescence, 30 min; higher = more signal, called active from +8 up or from −8 down;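 further: cell-free assay with purified firefly luciferase at 100 ng per well in PBS; test concentration not given here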
Sequence of Luciferin 4-monooxygenase (Photinus pyralis) (P08659 whole entry, looked up): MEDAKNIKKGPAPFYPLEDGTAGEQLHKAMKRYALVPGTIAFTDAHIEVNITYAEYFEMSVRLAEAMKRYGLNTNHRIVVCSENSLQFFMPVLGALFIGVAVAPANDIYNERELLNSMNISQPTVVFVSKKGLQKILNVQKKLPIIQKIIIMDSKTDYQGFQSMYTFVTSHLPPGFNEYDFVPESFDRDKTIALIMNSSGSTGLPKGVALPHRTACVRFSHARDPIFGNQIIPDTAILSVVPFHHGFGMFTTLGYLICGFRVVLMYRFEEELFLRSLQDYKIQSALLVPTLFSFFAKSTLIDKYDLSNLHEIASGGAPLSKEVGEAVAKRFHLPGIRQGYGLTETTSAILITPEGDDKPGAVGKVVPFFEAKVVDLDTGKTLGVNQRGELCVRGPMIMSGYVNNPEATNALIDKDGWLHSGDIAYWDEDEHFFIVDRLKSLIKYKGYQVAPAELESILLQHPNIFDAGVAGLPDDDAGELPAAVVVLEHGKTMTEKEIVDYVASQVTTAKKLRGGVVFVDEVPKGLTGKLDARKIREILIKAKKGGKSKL

Row | Compound | composite z-score (Albumin (Bos taurus)) | composite Z-score [1] | composite z-score [2] | composite z-score [3] | composite z-score [4] | composite z-score [5] | composite z-score [6] | composite z-score (Sam68 (KHDRBS1)) | composite z-score [7] | composite z-score [8] | composite z-score [9] | composite z-score [10] | composite z-score [11] | composite z-score [12] | composite z-score [13] | composite z-score [14] | z-score [15] | composite z-score (Lefty1) | composite z-score [16] | z-score [17]
1 | CCOC(=O)[C@H](CC(C)C)NC(=O)CCC1CC(OC(=O)NCCc2ccc(F)cc2)CC2(CCCC(COC(=O)NCCOc3ccccc3)O2)O1 (stereo not given in full) | 0.671 | 0.0308 (inactive) | 0.0496 | -0.0971 | 0.193 | 1.31 | -0.0164 | 1.23 | 0.324 | 0.931 | 0.744 | 0.698 | 0.231 | 0.985 | 0.826 | 0.692 | 0.0542 | 1.35 | 0.394 | 0.96 (inactive)
2 | COc1ccc(O[C@@H]2[C@H](O)CO[C@H]2C=Cc2ccccc2)cc1 | 0.529 | -0.176 (inactive) | -0.0647 | -0.0488 | -0.338 | 0.0177 | -0.798 | 0.116 | -0.28 | -0.283 | 0.326 | -0.437 | 0.051 | 0.173 | -0.117 | 0.117 | 1.66 | -0.208 | 0.0385 | -1.69 (inactive)
3 | CC(=O)OC[C@H]1O[C@H](CCON=C2[C@H]3CCn4c(=O)n(-c5ccccc5)c(=O)n4[C@H]3[C@H](O)[C@@H]3O[C@H]23)C=C[C@@H]1OC(C)=O | 0.378 | 0.22 (inactive) | 0.348 | 0.088 | 0.127 | 0.343 | -0.0654 | 0.283 | 0.47 | -0.0333 | -0.405 | -0.169 | -0.749 | 0.366 | 0.334 | 0.594 | -0.297 | 0.397 | -0.0229 | 0.416 (inactive)
4 | C[C@@H](c1ccccc1)N1C(=O)[C@H]2[C@H]3[C@H](O)[C@H](O)CC(=NOCc4ccccc4)[C@H]3CC[C@H]2C1=O | 0.437 | -0.325 (inactive) | -0.0288 | -0.147 | 0.388 | 0.797 | 0.771 | 1.17 | 0.365 | 0.951 | 1.2 | 1.17 | 0.0785 | 0.823 | 0.287 | 0.181 | 1.06 | 0.295 | 0.0559 | 0.0057 (inactive)
5 | O=C1[C@H]2[C@H]3[C@H](O)[C@H](O)CC(=NOC[C@@H](O)COCc4ccco4)[C@H]3CC[C@H]2C(=O)N1c1ccc(F)cc1F | -0.0108 | -0.214 (inactive) | -0.291 | -0.146 | 0.823 | -0.823 | 0.0839 | -1.25 | -0.48 | -1.03 | -0.385 | 0.553 | -0.0614 | -1.6 | -0.868 | -1.01 | 0.383 | -0.0889 | 0.972 | -0.243 (inactive)

Reference: PubChem BioAssay
